# Results reported in paper PMC4336329 (PLoS ONE, 2015).
# The whole screen tested about 310,000 compounds, of which about 14,000 (4.5%) showed an effect of 50% or more. Effects have a minus sign here. The list comes from a sample in which strong results are over-represented; it also holds similar structures and randomly drawn compounds.
# Biological target: human ether-à-go-go-related gene (hERG) potassium channel (human, UniProt Q12809)
# Test: primary screen, population patch clamp on CHO cells stably expressing hERG; higher = less effect of the substance
# 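Further: peak tail current of the secondary pulse compared with the same well before compound.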
# human ether-à-go-go-related gene (hERG) potassium channel, sequence (Q12809 whole entry, looked up): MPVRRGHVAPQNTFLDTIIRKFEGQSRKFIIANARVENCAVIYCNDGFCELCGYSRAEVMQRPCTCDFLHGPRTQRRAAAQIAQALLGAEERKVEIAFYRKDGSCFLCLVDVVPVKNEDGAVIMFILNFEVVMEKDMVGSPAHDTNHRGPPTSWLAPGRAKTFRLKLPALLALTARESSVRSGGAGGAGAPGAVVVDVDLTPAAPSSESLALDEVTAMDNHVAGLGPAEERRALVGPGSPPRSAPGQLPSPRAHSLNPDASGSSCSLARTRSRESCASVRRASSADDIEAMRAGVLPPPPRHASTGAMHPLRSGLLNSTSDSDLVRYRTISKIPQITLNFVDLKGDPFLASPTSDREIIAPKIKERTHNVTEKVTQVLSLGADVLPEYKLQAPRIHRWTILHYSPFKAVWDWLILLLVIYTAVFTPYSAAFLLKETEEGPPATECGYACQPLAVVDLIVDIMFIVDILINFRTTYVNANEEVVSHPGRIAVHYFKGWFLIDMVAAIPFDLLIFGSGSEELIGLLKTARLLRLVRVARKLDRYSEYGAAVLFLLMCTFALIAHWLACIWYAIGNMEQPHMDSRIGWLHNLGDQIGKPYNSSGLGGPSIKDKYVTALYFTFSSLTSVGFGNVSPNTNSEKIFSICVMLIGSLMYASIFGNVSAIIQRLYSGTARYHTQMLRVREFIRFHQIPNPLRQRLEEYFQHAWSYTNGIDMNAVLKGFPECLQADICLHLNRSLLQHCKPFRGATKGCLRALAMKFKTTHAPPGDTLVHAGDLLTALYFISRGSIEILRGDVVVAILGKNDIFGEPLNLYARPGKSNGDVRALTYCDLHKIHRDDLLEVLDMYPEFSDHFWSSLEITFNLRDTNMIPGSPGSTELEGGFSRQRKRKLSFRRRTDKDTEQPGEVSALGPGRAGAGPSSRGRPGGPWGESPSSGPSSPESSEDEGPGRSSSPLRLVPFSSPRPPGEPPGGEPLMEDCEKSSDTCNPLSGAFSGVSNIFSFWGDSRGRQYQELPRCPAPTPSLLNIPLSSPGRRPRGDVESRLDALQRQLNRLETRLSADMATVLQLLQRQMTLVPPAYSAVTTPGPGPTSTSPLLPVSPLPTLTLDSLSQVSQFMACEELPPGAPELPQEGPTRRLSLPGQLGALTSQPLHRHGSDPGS
row,Compound,"hERG current change (%, negative = inhibition) at 10uM [%]"
1,CCn1cc(C(=O)NCCCOC)c(=O)c2cc(S(=O)(=O)N(C)C)ccc21,14.3
2,CC(=O)c1ccc(NC(=O)CSc2nnc(-c3ccoc3C)n2Cc2ccccc2)cc1,-30.8
3,CCOc1ccc(NS(=O)(=O)c2ccc(Cl)c(C(=O)N(C)Cc3cccnc3)c2)cc1,-25.9
4,COCCNC(=O)c1onc(CSc2ccc(F)c(F)c2)c1C(=O)NCCOC,-25.5
5,Cc1cc(C)c2nc(N(CCCN(C)C)C(=O)C3=COCCO3)sc2c1.Cl,-65.9
6,O=c1c2ccccc2nc2n1C(CSc1ccc(F)cc1)CS2 (stereo not drawn),-33.3
7,CN(C)CCOCCOc1ccc(Cl)c2ccccc12.O=C(O)C(=O)O,-44.5
8,O=C(c1ccccc1NS(=O)(=O)c1ccc(F)cc1)N1CCCCC1,-4.35
9,Cc1ccc(OCCNC(=O)/C=C/c2ccccc2)cc1C,-8.32
10,C=CCc1ccccc1OCC(O)CN1CCN(CCO)CC1.Cl (stereo not drawn),11.3
11,Cn1c(=O)c([N+](=O)[O-])c(NCC2CCCO2)c2ccccc21 (stereo not drawn),0.511
12,O=C(c1ccco1)N1CCN(C(=O)c2ccc(-c3ccccc3Cl)o2)CC1,-67.6
13,O=c1[nH]c(=S)[nH]c2scc(-c3ccc(Br)cc3)c12,16.3
14,Cc1ccc(CSc2[nH]c(=O)ncc2C)cc1,10.7
15,Cc1cc(C)n(-c2cccc(CN3CCC(CO)(Cc4ccccc4)CC3)c2)n1,-58.1
16,COC(=O)C1=C(C(=O)OC)SC2(S1)C(C(=O)OC)=C(C(=O)OC)SC1=C2c2cc(C)cc(C)c2NC1(C)C,26.1
17,O=C(NC1CCCCC1)c1cc([N+](=O)[O-])ccc1N1CCCCC1,-17
18,Cc1[nH][nH]c(=O)c1C(c1ccc(O)c(Br)c1)c1c(C)[nH][nH]c1=O,4.34
19,COc1ccc(CN2CC(C(=O)NCCCOC(C)C)CC2=O)cc1 (stereo not drawn),0.406
20,CCNc1cc2n(c(=O)n1)CCc1cc(OC)c(OC)cc1-2,-19.5
21,CC(C)CC(c1nnnn1Cc1ccccc1)N1CCN(C(=O)c2ccco2)CC1 (stereo not drawn),-63.4
22,COc1ccc(CC(=O)NCC2CCCN(Cc3cc(OC)cc(OC)c3)C2)cc1 (stereo not drawn),-21
23,O=C(NCc1ccc(Cl)s1)C1CCC(=O)N(CCc2cccc(F)c2)C1 (stereo not drawn),-60.2

row,Compound,"hERG current change (%, negative = inhibition) at 10uM [%]"
1,COC(c1ccccc1)c1nnc(CCC(=O)NC2C3CC4CC(C3)CC2C4)o1 (stereo not drawn),-3.85
2,O=C(O)c1ccc(-n2nnnc2SCc2cccc(Br)c2)cc1,13.2
3,Cc1ccc(S(=O)(=O)N(CC(=O)Nc2cccnc2)c2ccccc2C)cc1,-16.4
4,O=C1c2ccccc2C(=O)N1n1c(=O)[nH]c2ccccc2c1=O,14.9
5,CCN(CC(=O)NCc1ccc(F)cc1)C(=O)c1ccc(Cl)cc1,-23.7
6,COc1ccc(/C=C(/NC(=O)c2ccco2)C(=O)Nc2ccc(C(=O)O)cc2)cc1,9.11
7,CCC1C(=O)CC(c2ccc([N+](=O)[O-])cc2)NC1c1ccc([N+](=O)[O-])cc1 (stereo not drawn),-76.3
8,CN(Cc1ccccc1)C(=O)c1nc2ccccn2c1CNCCOc1cccnc1,-31
9,COc1ccccc1N1CCN(CC(O)COc2ccc3c(c2)OCO3)CC1.Cl (stereo not drawn),-33.7
10,CSc1nc2n(n1)C(c1cccc(F)c1)C(C(=O)Nc1ccc(C)cc1C)=C(C)N2 (stereo not drawn),-0.769
11,Cc1ccc(C2=NOC(C)(c3nnc(Cc4ccccc4)o3)C2)cc1 (stereo not drawn),-15.2
12,CN1CCc2c(sc3c2c(NCc2ccco2)nc2nnnn23)C1,-71.8
13,CC1CCCN(C(=O)c2ccc(Br)c(S(=O)(=O)N3CCOCC3)c2)C1 (stereo not drawn),-7.24
14,O=C1Nc2ccc(Br)cc2C(c2ccccc2)=NC1O (stereo not drawn),13.1
15,N#C/C(=C\c1c(N2CCC(C(N)=O)CC2)nc2ccccn2c1=O)S(=O)(=O)c1ccccc1,-4.45
16,COc1ccc(CCNc2nc(=O)[nH]nc2C)cc1OC,2.35
17,CCOC(=O)c1cccc(NC(=O)CCc2nnc3ccc(N4CCCCC4)nn23)c1,7.86
18,O=C(Nc1cccc(Cl)c1)N(CCCN1CCOCC1)Cc1ccccc1F,-64.5
19,CC(C)NS(=O)(=O)c1cc(F)ccc1CN1C(=O)c2cccnc2C1=O,10.5
20,C#CCOCCOCCOCCNc1nc(N2CCN(C(=O)CCCCCCCCCCNC(=O)Cn3cc(C[C@@H](C)O)nn3)CC2)nc(N2CCN(C(=O)CCCCCCCCCCNC(=O)[C@@H](CCSC)n3cc(CCO)nn3)CC2)n1,10.1
21,O=C(CN(Cc1ccccc1)S(=O)(=O)c1ccccc1)NC1CC1,-3.03
22,CC(C)N(C(=O)c1ccc2nc(-c3ccccc3)c(-c3ccccc3)nc2c1)C(C)C,-4.73
